KB-V1 MDR tox – KB-V1 MDR subline cytotoxicity; 400,000 tested, 3.4% active; Potency, µM (doses to about 46.1 µM), hits mostly cytotoxic; KB-V1 MDR cells viability, CellTiter-Glo, 72 h; further: on the % scale 0 is the no-effect control and ±100 the full control effect; nearly all actives have a fitted effect of over 60% in size
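Cytotoxicity via CellTiter-Glo luminescence after 72 h compound exposure at 37 degrees C. Cells: drug-selected KB-V1 line, DMEM phenol-red free plus 10% FBS. Compounds tested at multiple concentrations; normalized data fitted to concentration-effect curves.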
HT1080 IDH1KD tx – kills HT-1080 cells with IDH1 knockdown. 360,000 tested, 2% active. Potency, µM (top dose mostly 46.1 µM), inactives show top-dose activity, negative = toxicity, actives largely listed as cytotoxic. HT-1080 IDH1 knockdown viability, ATP luminescence, 48 h;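 further: 0% = DMSO wells and -100% = cell-free medium wells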
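Cytotoxicity counter-line: IDH1KD HT-1080, 48 h, CellTiter-Glo. Curves classed by r2, magnitude and activity.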
MCF10A rerep – DNA re-replication induction in MCF 10a cells. Potency, µM (doses to about 46.1 µM), without a hit: at the top dose activity, positive = re-replication, most hits filed as activators. 350,000 tested, 2.9% active. MCF 10A DNA re-replication, Hoechst nuclear intensity, 48 h; further: % of control where 0% means no effect; nearly all actives have a fitted effect of over 50% in size
KB-3-1 cytotox – kills parental KB-3-1 adenocarcinoma cells. 400,000 tested, 1.4% active. Potency, µM (titrated, usually from 46.1 µM), most hits filed as cytotoxic. AID 1347075. KB-3-1 viability, CellTiter-Glo ATP luminescence, 72 h; further: on the % scale 0 is the no-effect control and ±100 the full control effect; nearly all actives have a fitted effect of over 60% in size
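KB-3-1 parental drug-naive adenocarcinoma cells in DMEM/10% FBS, incubated 72 h at 37 C with pin-transferred compounds across a concentration series. Viability by CellTiter-Glo luminescence; concentration-response curves fitted after normalization.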
SW480 rereplic – DNA re-replication induction in SW480 cells. SW480 DNA re-replication, Hoechst DNA content imaging, 48 h. Potency, µM (doses to about 46.1 µM), for the others: at the top dose re-replication activation, actives largely listed as activators. 340,000 tested, 1.8% active; further: % of control where 0% means no effect; nearly all actives have a fitted effect of over 55% in size
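Image-based DNA-content assay: after two days of treatment, nuclei were labelled with the DNA dye Hoechst and imaged, and hits were compounds raising the count of nuclei showing high fluorescence intensity.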
HT1080-NT tox – kills 2HG-producing HT-1080-NT fibrosarcoma cells; Potency, µM (titrated, usually from 46.1 µM), without a hit: at the highest dose activity, negative = less viability, most hits filed as cytotoxic; 360,000 tested, 1.6% active; HT-1080-NT fibrosarcoma viability, CellTiter-Glo ATP luminescence, 48 h;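 further: NT is the 2HG producing partner of a matched IDH1 knockdown line; 0% = DMSO-treated cells and -100% = media-only wells without cells; nearly all actives have a fitted effect of over 55% in size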
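Viability by CellTiter-Glo luminescence after 48 h compound exposure at 37C of HT-1080-NT cells (750/well, RPMI, 5% FBS). % activity scaled between DMSO wells and medium-only wells, then curve-fitted and categorized by curve class.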
* marks the source's active call; other numbers are inactive results; i = inactive; u = inconclusive; x = no result shown; [ ] = remark or other dose. Only some compounds are listed: those with a hit (about 8% of all), similar ones and a draw of the others. The call rests on the fitted dose curve; in most records, active means well fitted curve in the direction sought with a large enough effect; inconclusive means small, poorly fitted or top-dose-only effect, or another doubt; inactive means no such curve, though single readings can be large; an effect the other way counts as inactive or inconclusive. Potency means the concentration at half of the fitted maximal effect.

SMILES	KB-V1 MDR tox	HT1080 IDH1KD tx	MCF10A rerep	KB-3-1 cytotox	SW480 rereplic	HT1080-NT tox
CCOCCCNC(=O)c1cc(Sc2ccc(F)cc2)nc2ccccc12	21µM*	-14%	u	i	1%	-2%
CC(O)(c1cccnc1)c1nc(-c2cccc3cccnc23)cs1 (stereo unspecified)	i	0%	x	i	x	6%
O=C(OCC(=O)c1c[nH]c2ccccc12)c1cc2ccccc2cc1O	u	-27%	12µM*	i	15%	-22%
COc1ccc2nc(C)cc(SCC(=O)Nc3c(C)cc(C)cc3C)c2c1	13µM*	-15%	14%	i	-12%	23%
CSc1ccc(CN(C)Cc2nc3cc(C(F)(F)F)ccc3c(=O)[nH]2)cc1	23µM*	-2%	15%	i	-10%	-1%
Cc1noc(C)c1COc1ccc(C(=O)Nc2ccccn2)cc1	i	-3%	0%	i	-6%	-7%
O=C(NCc1ccc2c(c1)OCO2)c1nc(S(=O)(=O)Cc2ccccc2F)ncc1Cl	i	u	-9%	i	11%	16µM*
COCCN1CSC(=S)N(Cc2ccco2)C1	i	5%	u	i	5.8µM*	17%
Oc1c(Cl)cc(CN2CCOCC2)c2cccnc12	i	5.8µM*	12µM*	u	u	7.3µM*
Cc1occc1C(=O)N/N=C/C1=C(N2CCOCC2)C(=C\c2ccc(Cl)cc2)/CC1	i	11%	18µM*	i	u	0%
COc1ccc(C(=S)N2CCN(c3cccc(Cl)c3)CC2)c(OC)c1	i	u	7.3µM*	6.5µM*	4.1µM*	u
CCn1c(CCNC(=O)c2ccc(Cl)cc2Cl)n[nH]c1=S	i	-27%	-1%	i	-22%	-20%
CCCn1nc(NC(=O)c2cccs2)c2cc3ccccc3nc21	u	3%	5.8µM*	i	15µM*	-1%
Oc1ccc(C2CNCc3sccc32)cc1O (stereo unspecified)	i	u	u	i	-2%	u
c1ccc(COc2ccccc2CNC23CC4CC(CC(C4)C2)C3)cc1	u	16µM*	23%	u	u	13µM*
O=C(CN1CCC(C(=O)c2ccc(Cl)cc2)CC1)Nc1ccc2c(c1)OCCO2	9.2µM*	u	22%	u	-9%	u
COc1ccc(OC)c(NC(=O)C(C)N2c3cccc4cccc(c34)S2(=O)=O)c1 (stereo unspecified)	i	4%	1%	i	u	19%
CCOC(=O)C1=C[C@@H](C(C)(C)C)N(S(=O)(=O)c2ccc(C)cc2)[C@H]1c1ccc(C)cc1	i	13µM*	x	i	x	u
CC(=O)Nc1ccc(NC(=O)COc2cccc3c2OC(C)(C)C3)cc1	i	-7%	-4%	i	0%	0%
CC(C)N=C(NS(=O)(=O)c1ccccc1)C(Cl)(Cl)Cl	23µM*	7.3µM*	5.8µM*	5.8µM*	5.8µM*	7.3µM*
N#CCCn1c(-c2nonc2NC(=O)c2ccccc2Cl)nc2ccccc21	i	5%	16%	i	-1%	4%
Cc1ccc2c(c1)N(C(=O)CCC(=O)NCc1cccs1)CC(C)O2 (stereo unspecified)	i	x	x	i	x	x
Cc1cc(C)c2nc(NC(=O)c3ccc(S(=O)(=O)N4CCC(C)CC4)cc3)sc2c1	i	x	x	i	x	x
CCN1C=C(Cc2ccc(OC)cc2)C2=C(C1)C(c1ccc(OC)cc1)C(C#N)=C(N)O2 (stereo unspecified)	i	u	u	u	u	-26%
COc1ccc(/C=C/C(=O)c2cc(C(=O)/C=C/c3ccc(OC)cc3)c(O)cc2O)cc1	x	4%	x	x	x	16%
SMILES	KB-V1 MDR tox	HT1080 IDH1KD tx	MCF10A rerep	KB-3-1 cytotox	SW480 rereplic	HT1080-NT tox
N=C1N(c2ccccc2)C(=S)C(=Nc2ccccc2)N1c1ccccc1	i	u	18µM*	i	u	2%
Cc1cc2nc(SCCOC(=O)Nc3cccc(Cl)c3)nc(C)c2cc1C	i	-26%	u	i	6%	0%
CCCCNC(=O)C1(C)CCCCN1Cc1ccc(OCc2ccccc2)cc1 (stereo unspecified)	15µM*	u	x	u	x	u
COc1ccccc1NC(=O)N(C)C[C@@H]1OCc2cn(nn2)CCCC(=O)N([C@H](C)CO)C[C@H]1C	i	4%	x	i	x	4%
O=C(N/N=C/c1ccc2c(c1)OCO2)c1cc(-c2ccccc2)nc2ccccc12	i	-25%	u	u	10%	-25%
COc1cccc(Nc2nc(C(N)COCc3ccccc3)cs2)n1 (stereo unspecified)	i	u	x	i	x	18µM*
COC(=O)c1cccc(C23CC4(C2)[C@H](CN(C)[C@@H]4c2ccccc2)C3c2ccccc2)c1 (stereo partly specified)	i	-8%	u	i	-3%	-18%
Cc1ccc(S(=O)(=O)N2CCN(CC(=O)N/N=C\c3ccc(Cl)c([N+](=O)[O-])c3)CC2)cc1	i	-2%	5%	i	x	2%
COc1ccc(C2CC(c3cccc(F)c3)=NN2c2ccc(S(N)(=O)=O)cc2)cc1 (stereo unspecified)	i	-15%	2.1µM*	u	2.3µM*	-11%
Cn1cccc1C1CCCN1CC(=O)Nc1c(Cl)cc(Cl)cc1Cl (stereo unspecified)	i	-1%	u	i	-1%	-21%
CC(=O)N1CCC(N(CCCOC(C)C)S(=O)(=O)c2ccc([N+](=O)[O-])cc2)CC1	i	0%	-4%	i	-15%	2%
Cc1ccc(-n2ncc3c2CC(C)(C)CC3NC(=O)CN2CCCC2=O)cc1 (stereo unspecified)	i	0%	2%	i	0%	0%
CN(CC(=O)Nc1ccc(F)c(F)c1F)C(=O)CC1CCCCC1	15µM*	-9%	-5%	i	-7%	-3%
COc1cc(-c2nc3ccc4ccccc4c3c3c2CCC3)cc(OC)c1OC	i	u	16%	i	1%	u
O=c1ccc(/C=C/c2ccccc2)nn1Cc1ccc(F)cc1	i	-27%	u	i	3%	-4%
Cn1c(=O)[nH]c(=O)c2c1nc(NCc1ccccc1)n2CCCc1ccccc1	12µM*	1%[9.24 µM]	2%	i	-3%	-21%
CCOC(=O)c1ccc(N2C(=O)C(CC(=O)NC)N(CCc3ccc(OC)c(OC)c3)C2=S)cc1 (stereo unspecified)	i	-23%	21µM*	i	7%[1.84 µM]	-18%
O=C(c1ccccn1)N1N=C2/C(=C/c3ccccc3)CCCC2C1c1ccccc1 (stereo unspecified)	i	-14%	0%	i	u	-3%
CC(Sc1nnc(-c2ccco2)n1-c1ccccc1)C(=O)NCC1CCCO1 (stereo unspecified)	21µM*	10%	4%	i	-3%	6%

Source: PubChem (National Center for Advancing Translational Sciences (NCATS))
